# TTR transcr act: TTR transcription activators in neuroblastoma reporter cells, primary screen, cell-based, luminescence, SH-SY5Y, TTR promoter Gaussia luciferase; AID 1117267, 2014; 100% = recombinant luciferase protein wells; activation, % at 16.7 µM; 92,000 tested, 1.3% active;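 active means activation above the mean of all tested compounds plus 3 SD, cut at about 9.5% in these data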;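 further: cells exposed to compounds for one day before reading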
# Hits are given with their value; n = inactive. Shown is part of a subset that was picked to be rich in hits.
SMILES,TTR transcr act
O=C(O)CCN1C(=O)NC2(CCCC2)C1=O,17
CCSc1ccccc1C(=O)N1CCCC1,n
S=c1[nH]nc(COc2ccccc2)n1/N=C/C=C/c1ccco1,n
CCc1cc(SC#N)cc(C)c1N,n
CC(=O)NCCNC(=O)C1Cc2c(-c3ccc(Cl)cc3)ccnc2O1 (configuration not stated),10
c1ccc2c(CSc3ncnc4nc[nH]c34)cccc2c1,n
N#Cc1cc(-c2cccc(Cl)c2)c[nH]c1=O,13
CC(C)[C@H](NC(=O)N1c2ccccc2NC(=O)[C@@H]1C(C)C)C(=O)N[C@@H](C(=O)O)c1ccccc1,27
COc1cc(OC)c(OC)cc1CN1CCN(Cc2ccc(C(F)(F)F)cc2)CC1,n
COc1cccc(NC(=O)C2Cc3ccccc3CN2C(=O)c2ccco2)c1 (configuration not stated),n
COc1ccc(OC)c(NC(=O)CSCC(=O)O)c1,23
FC(F)(F)c1cc(Cl)c2nc(-c3ccc(Cl)cc3)c(Cc3ccccc3)n2c1,n
Cc1ccc(S(=O)(=O)N(C)CCCC(=O)Nc2ccc(F)cc2)cc1,n
CC(C)C[C@H]1CNC(=S)N1C[C@H]1CCCN1C[C@H](CC(C)C)N1C[C@H](Cc2ccc(O)cc2)N(CCc2ccccc2)C1=S,n
CCn1c(SCC(=O)Nc2ccc(N(C)C)cc2)nnc1-c1cccc(C)c1,28
CCCCC(=O)Nc1cc(C)c(NC(=O)c2cccs2)cn1,n
COC(=O)c1cn(NC(=O)/C=C/c2cc(OC)ccc2OC)c(=O)c2ccccc12,n
O=C(CSc1nnc(-c2ccco2)o1)c1ccc([N+](=O)[O-])cc1,n
CC(=O)N(Cc1cc(=O)[nH]c2ccccc12)c1cccc(C)c1,n
CCOC(=O)C1(Cc2ccc(OC)cc2)CCN(C(=O)Cn2cnnn2)CC1,n
O=C(Nc1ccccc1Cl)c1ccc(S(=O)(=O)N2CCOCC2)cc1,n
Cc1cccc(NCc2ccc([N+](=O)[O-])s2)c1,n
COc1ccc(N(C(=O)c2ccco2)C(C(=O)NC2CCCCC2)c2ccccc2)cc1 (configuration not stated),n
CC1CCCN(C(=O)CCc2ccccc2)C1 (configuration not stated),n
CCCn1c(C(C)Nc2nc(-c3ccc(OC)cc3)cs2)nc2ccccc21 (configuration not stated),n
SMILES,TTR transcr act
CCN(CC)S(=O)(=O)c1ccc(NS(=O)(=O)c2cccc(C)c2)cc1,10
C(=N\Nc1nc2ccccc2[nH]1)/c1c[nH]c2ccccc12,n
O=C(CCn1c(=O)c2sccc2n(Cc2cc(=O)n3ccccc3n2)c1=O)NCc1ccco1,n
CCN(CC)S(=O)(=O)c1ccc(NS(=O)(=O)c2ccc(OC)c([N+](=O)[O-])c2)cc1,n
O=C1CCCCC1Nc1ccc([N+](=O)[O-])cc1 (configuration not stated),12.4
CN(Cc1nc2ccccc2c(=O)[nH]1)C(=O)c1ccc(NC(=O)CSc2nnnn2C)cc1,n
COc1ccc(C2=NN(c3nc4ccccc4s3)C(=O)/C2=C\N(C)C)cc1,n
O=C(CSc1ccc2nnc(-c3ccc(Cl)cc3)n2n1)N1CCc2ccccc21,n
O=C(/C=C/c1ccccc1[N+](=O)[O-])NCc1ccc(Cl)cc1,n
Cc1cccc(-c2nc(CSc3nc4c(c(=O)[nH]3)CCC4)c(C)o2)c1,n
CN(C)C(=S)NC(=O)C12CC3(C)CC(C)(CC(C)(C3)C1)C2,n
CCOc1cc2c(cc1OCC)C(C(=O)O)C(c1cc(OC)c(OC)c(OC)c1)N(C)C2=O (configuration not stated),12
COC(=O)[C@@]12CCCN1[C@H](c1ccc(-c3ccccc3)cc1)[C@H]1C(=O)N(C)C(=O)[C@H]12,n
CCOC(=O)c1ccccc1NC(=O)CN1CCC(n2nnc3cc(F)ccc32)CC1,n
C/C=C\C=C/C(=O)Nc1cccc(C2=NOC3(C2)C[C@@H](C(N)=O)N(C(=O)C2(C)CC2)C3)c1 (some centres not stated),11
CN(C)/C=C/C(=O)c1ccc(-c2ccc(Cl)cc2Cl)o1,n
O=C(Nc1ccccc1N1CCN(C(=O)c2ccc(Cl)cc2)CC1)c1ccc2c(c1)OCO2,10
Cc1ccccc1Sc1ncnc2onc(C)c12,n
C=C(C)C(=O)Nc1cccc(C2=NOC3(C2)C[C@@H](C(N)=O)N(C(=O)C2(C)CC2)C3)c1 (some centres not stated),n
CC1CCN(c2nnc(N3CCC(C)CC3)c3ccccc23)CC1,15
O=C(N/N=C/c1cccnc1)c1ccco1,n
COC(=O)c1cc(COC(=O)c2cccnc2SC)oc1C,41
CC(C)(C)c1ccc(C(=O)Nc2ccc(C(=O)N3CCOCC3)cc2)cc1,n
N#CCC(=O)N/N=C/c1cn(Cc2ccc(Cl)cc2Cl)c2ccccc12,n
CCN1C(=NCCCOC(C)C)N[C@@H](c2ccccc2)[C@H](C(=O)OC)[C@H]1C,12
SMILES,TTR transcr act
COc1ccc(/C=C2\SC(=S)N(N3C(=O)CCC3=O)C2=O)cc1O,n
NC(=O)CC(NC(=O)Cc1ccc(Cl)cc1)c1ccc(NCC2CC2)c([N+](=O)[O-])c1 (configuration not stated),n
CC1CC(CC(=O)Nc2nc(-c3ccccc3)cs2)C(=O)O1 (configuration not stated),n
Cc1ccccc1NC(=O)C1CC(=O)N(Cc2ccccc2)C1 (configuration not stated),n
CC(=NNC(=O)c1cccs1)c1ccc2c(c1)OCCO2,n
COC(=O)c1cc(-c2ccc(F)cc2OCc2ccccc2)c(=O)n2c1CCC2,n
CC1(C2(O)CCCCC2)NCCc2ccccc21 (configuration not stated),n
O=C(Cn1cnc2ccccc2c1=O)NCCC(=O)N1CCN(Cc2ccccc2)CC1,n
COc1ccc(C(=O)Nc2ccc(Cl)c(S(=O)(=O)N3CCOCC3)c2)cc1,n
O=S(=O)(NCc1cc(-c2ccc(Cl)cc2)no1)c1ccc(Cl)cc1,n
Cc1c(S(=O)(=O)c2ccccn2)c(N)n(Cc2cccc(Cl)c2)c1C,n
Cn1c(N)c(C(=O)CCl)c(=O)n(Cc2ccccc2)c1=O,12.4
Cc1cc(C(=O)OCC(=O)Nc2cccc(S(=O)(=O)N3CCOCC3)c2)c(C)o1,n
CN(C)c1ccc(C(=O)OCC(=O)N2CCCCCC2)cc1,n
CCCNC(=O)N[C@@H](Cc1ccccc1)C(=O)OC,n
COc1ccc(NC(=O)CSCc2ccc(C#N)cc2)c(OC)c1,n
CCOC(=O)N1CCN(C(=O)COC(=O)c2ccc(N(C)C)cc2)CC1,n
Cc1c(C(=O)N(Cc2ccc(N(C)C)cc2)C2CCS(=O)(=O)C2)oc2ccccc12 (configuration not stated),n
CC(C)n1c(N2CCN(C(=O)Nc3ccc(Cl)cc3)CC2)nc2ccccc21,n
CCOC(=O)c1c(-c2ccc(F)cc2)csc1NC(=O)CCN1CCOCC1,n
O=C(Nc1cc(Cl)ccc1N1CCOCC1)c1ccc2c(c1)OCCO2,n
COc1ccc(C(=O)NCCNc2ccc([N+](=O)[O-])cc2)cc1,n
